Reference: PubChem BioAssay (NCATS)
Inconclusive results are not listed. Where a call stands in place of a potency, no number is given. Active and inactive are the calls of the source. Calls follow the shape of the dose curve; as a rule, active = well fitted cell-killing curve with a large enough effect; inconclusive = small, poorly fitted or top-dose-only effect, or effect the other way; inactive = no such curve, though single readings can be large or run the other way.

Assay: Viability qHTS for spleen associated tyrosine kinase inhibitor (SYKi) naive MV4-11 cells (AID 1963823); also: nearly all actives have a fitted effect of over 40% in size
Conditions: MV4-11 AML viability, CellTiter-Glo luminescence, 72 h; series mostly up to 45 µM
In short: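 Read-out: CellTiter-Glo luminescence. Exposure: 72 hr, 37 C, 5% CO2, 95% humidity. Cells: MV4-11 without SYK inhibitor history, 500/well, qHTS format.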
Potency is read from the fitted curve at half-maximal effect.

Row | Structure (SMILES) | Potency | viability (% of control)
1 | COc1ccc(C2(O)c3ccccc3NC(=O)C2O)cc1 (configuration not stated) | inactive | –
2 | CCCC(=O)c1cc(O)c(O)cc1O | inactive | –
3 | COCCN1CCC(C(=O)NO)(S(=O)(=O)c2ccc(Oc3ccc(OC(F)(F)F)cc3)cc2)CC1 | 20.6 µM (active) | –
4 | NC[C@@H]1O[C@@H](O[C@@H]2[C@@H](O[C@@H]3O[C@H](CO)[C@@H](O)[C@H]3O)[C@H](O)[C@@H](N)C[C@H]2N)[C@@H](N)[C@H](O)[C@H]1O | – | 88.1% [at 9.25 µM] (inactive)
5 | CC1(C)C(=O)N2c3ccccc3[C@]3(CC(n4cnc5ccccc5c4=O)C(=O)O3)[C@H]2N1O (some centres not stated) | inactive | –
6 | CCC(=O)O[C@H]1C(C)(C)[C@H]([C@@H](O)C(=O)OC)[C@]2(C)C(=O)[C@@]1(O)[C@H]1O[C@]13C1CC(=O)O[C@@H](c4ccoc4)[C@]1(C)CCC32 (some centres not stated) | inactive | –
7 | CCOc1ccc(C(Nc2ccccn2)c2ccc3ccc(C)nc3c2O)cc1C (configuration not stated) | 23.1 µM (active) | –
8 | O=C(/C=C/c1ccc(O)cc1)N[C@@H](Cc1ccc(O)cc1)C(=O)O | inactive | –
9 | CC(=O)OC[C@]12[C@H](OC(C)=O)[C@H](OC(=O)c3ccccc3)[C@@H]3[C@@H](OC(C)=O)[C@]1(OC3(C)C)[C@H](C)C[C@H](OC(=O)c1ccccc1)[C@@H]2OC(=O)c1ccccc1 | inactive | –
10 | Cc1nnsc1C(=O)Nc1ccc(-n2nc(C(F)(F)F)cc2C(F)(F)F)cc1 | 18.4 µM (active) | –
11 | O=C(NCCN1CCCC1)c1cc(-c2ccc(CN3CCOCC3)cc2)nc2ccc(F)cc12 | inactive | –
12 | CC(NCc1ccc(OCc2cccc(F)c2)cc1)C(N)=O (configuration not stated) | inactive | –
